Assay results published in PubChem BioAssay AID1159580 (chemical genetic matrix, 2015).
Values joined by “and” are separate entries in the source; they are usually repeats but may differ in a detail not shown here. Identical values can stand only once. The campaign covered roughly 5,500 compounds. About 2,000 (36%) were called active. About 18% were inconclusive and are not listed. The list shows a part of the results. Values without a mark were called inactive. No stated cut-off is given here; in the data, active means normalized growth mostly below about 0.91 (no sharp cut-off); inconclusive means no clear call, values can overlap the other calls; inactive means mostly above about 0.92.

Experiment: chemical genetic growth profiling, strain panel (AID 1159580);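 further: tested at 20 µM; growth read once vehicle control cultures reached saturation at 30 °C; 1 = growth at the plate median or of vehicle wells; lower values mean less growth of the strain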
Conditions: S. cerevisiae deletion strains, growth OD
[1] = locus YAL040C, strain CLN3, active compounds read low
[2] = locus YCL061C, strain MRC1 (second series), active compounds read low
[3] = locus YDR150W, strain NUM1, active compounds read low
[4] = locus YDR363W, strain ESC2, active compounds read low
[5] = locus YER002W, strain NOP16, active compounds read low
[6] = locus YGR078C, strain PAC10, active compounds read low
[7] = locus YMR307W, strain GAS1, active compounds read low
[8] = locus YNL175C, strain NOP13, active compounds read low
[9] = locus YNL197C, strain WHI3, active compounds read low
[10] = locus YNL224C, strain SQS1, active compounds read low
[11] = locus YNL322C, strain KRE1, active compounds read low
[12] = locus YOR083W, strain WHI5 (second series), active compounds read low
[13] = locus YAL013W, strain DEP1, active compounds read low
[14] = locus YBR229C, strain ROT2, active compounds read low
[15] = locus YDL101C, strain DUN1, active compounds read low
[16] = locus YDL134C, strain PPH21, active compounds read low
[17] = locus YEL061C, strain CIN8, active compounds read low
[18] = locus YHR030C, strain SLT2, active compounds read low
[19] = locus YJR043C, strain POL32, active compounds read low
[20] = locus YJR075W, strain HOC1, active compounds read low
[21] = locus YKL190W, strain CNB1, active compounds read low
[22] = locus YLR039C, strain RIC1, active compounds read low
[23] = locus YLR262C, strain YPT6, active compounds read low
[24] = locus YMR263W, strain SAP30, active compounds read low
[25] = locus YNL153C, strain GIM3, active compounds read low

SMILES: CCC1(O)CC2CN(CCc3c([nH]c4ccccc34)[C@@](C(=O)OC)(c3cc4c(cc3OC)N(C=O)C3[C@]45CCN4CC=C[C@@](CC)([C@@H](OC(C)=O)[C@]3(O)C(=O)OC)[C@H]45)C2)C1 (some centres not stated)
- normalized growth [1]: 0.979
- normalized growth [2]: 0.991
- normalized growth [3]: 0.999
- normalized growth [4]: 0.986
- normalized growth [5]: 1
- normalized growth [6]: 0.999
- normalized growth (locus YGR229C, strain SMI1, active compounds read low): 0.983
- normalized growth [7]: 0.99
- normalized growth [8]: 1.01
- normalized growth [9]: 0.983
- normalized growth [10]: 1
- normalized growth [11]: 0.957
- normalized growth [12]: 0.99

SMILES: NC(CSCSCC(N)C(=O)O)C(=O)O (configuration not stated)
- normalized growth [13]: 1.01
- normalized growth (locus YBR021W, strain FUR4, active compounds read low): 1.01
- normalized growth [14]: 0.998
- normalized growth (locus YCL029C, strain bik1, active compounds read low): 0.989
- normalized growth (locus YDL035C, strain GPR1, active compounds read low): 1.02
- normalized growth (locus YDL074C, strain BRE1, active compounds read low): 1.05
- normalized growth [15]: 1
- normalized growth [16]: 0.988
- normalized growth (locus YDL185W, strain tfp1, active compounds read low): 1.01
- normalized growth (locus YDL192W, strain arf1, active compounds read low): 0.977
- normalized growth (locus YDR101C, strain arx1, active compounds read low): 0.999
- normalized growth (locus YDR162C, strain NBP2, active compounds read low): 1.02
- normalized growth (locus YDR318W, strain mcm21, active compounds read low): 0.981
- normalized growth (locus YDR388W, active compounds read low): 0.986
- normalized growth (locus YDR502C, strain sam2, active compounds read low): 1
- normalized growth [17]: 1.02
- normalized growth (locus YER110C, active compounds read low): 0.987
- normalized growth (locus YER155C, strain BEM2, active compounds read low): 1.01
- normalized growth (locus YER167W, strain BCK2, active compounds read low): 1
- normalized growth (locus YGL078C, strain dbp3, active compounds read low): 1.01
- normalized growth (locus YGL086W, strain mad1, active compounds read low): 1
- normalized growth (locus YGL248W, strain PDE1, active compounds read low): 0.997
- normalized growth (locus YGR135W, strain pre9, active compounds read low): 0.99
- normalized growth (locus YGR252W, strain gcn5, active compounds read low): 1.11
- normalized growth [18]: 1.01 and 1.04
- normalized growth (locus YHR079C, strain IRE1 (second series), active compounds read low): 0.987
- normalized growth (locus YHR079C, strain IRE1, active compounds read low): 1.04
- normalized growth (locus YHR094C, strain hxt1, active compounds read low): 0.985
- normalized growth (locus YHR129C, strain ARP1, active compounds read low): 0.995
- normalized growth (locus YHR200W, strain rpn10, active compounds read low): 0.997
- normalized growth (locus YIL066C, strain RNR3, active compounds read low): 1.01
- normalized growth (locus YIL073C, strain SPO22, active compounds read low): 1.06
- normalized growth (locus YIL125W, strain kgd1, active compounds read low): 1.01
- normalized growth (locus YIR030C, strain dcg1, active compounds read low): 0.999
- normalized growth (locus YJL095W, strain BCK1, active compounds read low): 1.01 and 1.02
- normalized growth (locus YJL134W, strain LCB3, active compounds read low): 1.01
- normalized growth (locus YJL168C, strain set2, active compounds read low): 0.982
- normalized growth (locus YJL187C, strain SWE1 (second series), active compounds read low): 1.01
- normalized growth [19]: 1.01
- normalized growth (locus YJR066W, strain TOR1, active compounds read low): 0.979
- normalized growth [20]: 1.01
- normalized growth (locus YKL009W, strain mrt4, active compounds read low): 1.01
- normalized growth (locus YKL068W, active compounds read low): 1
- normalized growth (locus YKL085W, strain MDH1 (second series), active compounds read low): 0.998
- normalized growth (locus YKL085W, strain MDH1, active compounds read low): 0.998
- normalized growth [21]: 1.01
- normalized growth (locus YKR001C, strain vps1, active compounds read low): 1.02
- normalized growth [22]: 1.1
- normalized growth (locus YLR058C, strain SHM2, active compounds read low): 1
- normalized growth (locus YLR102C, strain apc9, active compounds read low): 0.979
- normalized growth (locus YLR113W, strain HOG1, active compounds read low): 1.04
- normalized growth [23]: 1.12
- normalized growth (locus YLR268W, strain sec22, active compounds read low): 1.02
- normalized growth (locus YLR330W, strain CHS5, active compounds read low): 1.01
- normalized growth (locus YLR342W, strain FKS1 (second series), active compounds read low): 1.02
- normalized growth (locus YLR371W, strain rom2, active compounds read low): 0.977
- normalized growth (locus YLR418C, strain cdc73, active compounds read low): 1.01
- normalized growth (locus YML016C, strain PPZ1, active compounds read low): 1
- normalized growth (locus YML032C, strain rad52, active compounds read low): 0.992
- normalized growth (locus YML124C, strain tub3, active compounds read low): 0.99
- normalized growth (locus YMR078C, strain ctf18, active compounds read low): 0.988
- normalized growth (locus YMR223W, strain ubp8, active compounds read low): 0.994
- normalized growth [24]: 1.01
- normalized growth [7]: 1.02
- normalized growth (locus YNL067W, strain RPL9B, active compounds read low): 1
- normalized growth [25]: 1
- normalized growth (locus YNL183C, strain NPR1, active compounds read low): 0.983
- normalized growth (locus YNL233W, strain BNI4, active compounds read low): 1.02
- normalized growth (locus YNL250W, strain rad50, active compounds read low): 1.02
- normalized growth (locus YNL271C, strain bni1, active compounds read low): 1.01
- normalized growth (locus YNL298W, strain CLA4, active compounds read low): 1
- normalized growth (locus YNL307C, strain MCK1, active compounds read low): 0.987
- normalized growth (locus YNR052C, strain pop2, active compounds read low): 0.999
- normalized growth (locus YOL012C, strain htz1): 0.928
- normalized growth (locus YOL147C, strain pex11, active compounds read low): 0.991
- normalized growth (locus YOR061W, strain CKA2, active compounds read low): 1.01
- normalized growth (locus YOR069W, strain VPS5, active compounds read low): 1.01
- normalized growth (locus YOR136W, strain idh2, active compounds read low): 0.996
- normalized growth (locus YOR144C, strain elg1, active compounds read low): 0.984
- normalized growth (locus YOR184W, strain ser1, active compounds read low): 0.995
- normalized growth (locus YOR231W, strain MKK1, active compounds read low): 1.04
- normalized growth (locus YOR316C, strain cot1, active compounds read low): 0.98
- normalized growth (locus YPL256C, strain CLN2, active compounds read low): 1.02
- normalized growth (locus YPR119W, strain clb2, active compounds read low): 0.987
- normalized growth (locus YPR141C, strain kar3, active compounds read low): 0.997
- normalized growth (locus YPR163C, strain tif3, active compounds read low): 0.999
- normalized growth (locus YPR167C, strain met16, active compounds read low): 0.988
- normalized growth (strain wtn01, active compounds read low): 1.04

SMILES: FC(F)(F)c1cc(CO[C@H]2CCCN[C@H]2c2ccccc2)cc(C(F)(F)F)c1
- normalized growth [13]: 0.988
- normalized growth [1]: 0.998
- normalized growth [2]: 0.975
- normalized growth [4]: 0.96
- normalized growth [5]: 1.04
- normalized growth [24]: 0.999
- normalized growth [7]: 0.964
- normalized growth (locus YNL128W, strain TEP1, active compounds read low): 1.05
- normalized growth [25]: 0.823
- normalized growth [8]: 1.04
- normalized growth [9]: 1.07
- normalized growth [10]: 1.03
- normalized growth [12]: 0.913

SMILES: Cn1c2c(c3c1CCCC3)CCCC2
- normalized growth [13]: 0.995
- normalized growth [14]: 1.03
- normalized growth (locus YCL061C, strain MRC1, active compounds read low): 1.01
- normalized growth [15]: 0.974
- normalized growth [16]: 1.02
- normalized growth [3]: 1.02
- normalized growth [17]: 0.988
- normalized growth [6]: 1.01
- normalized growth [18]: 1.01
- normalized growth (locus YHR087W, strain rtc3, active compounds read low): 0.992
- normalized growth [19]: 1.02
- normalized growth [20]: 1.02
- normalized growth [21]: 1.02
- normalized growth [22]: 0.925
- normalized growth (locus YLR058C, strain SHM2 (second series), active compounds read low): 1.02
- normalized growth (locus YLR085C, strain ARP6, active compounds read low): 1
- normalized growth [23]: 0.974
- normalized growth (locus YML094W, strain GIM5, active compounds read low): 0.972
- normalized growth (locus YMR219W, strain ESC1, active compounds read low): 1.02
- normalized growth [24]: 1
- normalized growth [25]: 0.873 (active)
- normalized growth (locus YNL298W, strain CLA4 (second series), active compounds read low): 1.02
- normalized growth [11]: 1.01
- normalized growth (locus YNR030W, strain Alg12, active compounds read low): 1.03
- normalized growth (locus YOL006C, strain TOP1, active compounds read low): 1
- normalized growth (locus YPL055C, strain LGE1, active compounds read low): 1.08
- normalized growth (locus YPL241C, strain CIN2, active compounds read low): 1.01
- normalized growth (locus YPR135W, strain CTF4, active compounds read low): 1.06
